Screens: PubChem BioAssay, National Center for Advancing Translational Sciences (NCATS)
Rows were chosen to be rich in hits. Some 1.7% of all compounds tested hit in one or more screens of this group.
Akt phos inh = Akt phosphorylation inhibition; 360,000 tested, 0.32% active; Neuro2A IGF-stimulated pAkt S473 HTRF, 20 min; active compounds read low; activity change, % for hits at 50 µM; in the data active = activity change below about -80%; inconclusive = mostly about -51% to -80%
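Neuro2A cells (4,500/well, DMEM with 0.5% FBS) were treated with compound at a single 50 µM final concentration, stimulated with 6 nM IGF for 20 min at 37 °C, and lysed. Phospho-Akt Ser473 was read by HTRF as 665/615 ratio ×10^4.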
RXFP1 antag = RXFP1 (human) relaxin receptor antagonism | HEK293-RXFP1, relaxin-stimulated cAMP HTRF, 30 min; active compounds read low | 350,000 tested, 0.59% active | activity change, negative = inhibition, % at 57.5 µM | Q9HBX9 | AID 1259400;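 active = activity change of -60% or lower, but not beyond a set lower limit; inconclusive = change between -60% and -40%, or beyond the set limit; inactive = change above -40%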
hERG WT inh = blocks the wildtype human KCNH2 potassium channel; U2OS, BacMam KCNH2, thallium flux FluxOr; active compounds read low; activity change, % at 1.84 µM; 340,000 tested, 0.37% active;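 active = maximum activity change below -70%; inconclusive = maximum activity change between -70% and -50%; inactive = maximum activity change above -50%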
Target sequence (Q12809 whole entry, looked up): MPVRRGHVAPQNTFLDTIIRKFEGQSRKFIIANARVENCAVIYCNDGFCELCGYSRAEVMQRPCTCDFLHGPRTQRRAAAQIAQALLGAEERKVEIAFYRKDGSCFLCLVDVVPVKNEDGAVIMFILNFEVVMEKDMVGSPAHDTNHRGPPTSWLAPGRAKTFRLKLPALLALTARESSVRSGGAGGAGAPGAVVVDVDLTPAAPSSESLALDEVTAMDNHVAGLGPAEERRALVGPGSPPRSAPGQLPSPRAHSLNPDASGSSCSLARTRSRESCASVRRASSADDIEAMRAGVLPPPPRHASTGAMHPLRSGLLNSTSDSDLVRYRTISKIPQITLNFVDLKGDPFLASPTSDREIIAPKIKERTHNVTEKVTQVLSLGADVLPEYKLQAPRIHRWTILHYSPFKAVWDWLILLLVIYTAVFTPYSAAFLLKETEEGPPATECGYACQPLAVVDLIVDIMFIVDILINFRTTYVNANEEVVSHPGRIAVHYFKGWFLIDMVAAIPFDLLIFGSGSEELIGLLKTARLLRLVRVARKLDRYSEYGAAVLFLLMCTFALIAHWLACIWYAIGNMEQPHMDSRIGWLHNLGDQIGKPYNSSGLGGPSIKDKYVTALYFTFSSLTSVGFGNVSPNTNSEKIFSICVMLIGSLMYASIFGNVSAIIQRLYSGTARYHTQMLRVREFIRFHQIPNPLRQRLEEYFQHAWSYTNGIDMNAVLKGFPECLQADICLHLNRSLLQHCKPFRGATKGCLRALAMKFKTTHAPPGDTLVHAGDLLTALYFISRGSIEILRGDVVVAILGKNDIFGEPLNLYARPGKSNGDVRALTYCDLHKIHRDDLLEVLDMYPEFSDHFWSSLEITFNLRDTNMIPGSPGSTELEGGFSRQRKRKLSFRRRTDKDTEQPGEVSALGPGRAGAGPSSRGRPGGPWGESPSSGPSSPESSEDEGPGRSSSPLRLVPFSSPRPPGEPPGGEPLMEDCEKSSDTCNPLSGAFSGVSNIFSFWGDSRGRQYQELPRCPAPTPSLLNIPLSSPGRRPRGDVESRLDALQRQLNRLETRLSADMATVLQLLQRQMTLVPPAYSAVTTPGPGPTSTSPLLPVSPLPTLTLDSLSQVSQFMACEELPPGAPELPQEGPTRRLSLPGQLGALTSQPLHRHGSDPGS
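U2OS cells transduced with wild-type KCNH2 virus are loaded with FluxOr dye for 45 min, and thallium flux is measured in kinetic reads before and after stimulation buffer. Rate constants are normalized to DMSO controls.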
RXFP1 agonist = activates the human relaxin receptor RXFP1. Q9HBX9. HEK293T-RXFP1 cAMP TR-FRET, 30 min; response scale: percent of porcine relaxin response, buffer zero. Potency, µM (titrated, usually from 57.5 µM), inactives show at the highest dose activation, actives largely listed as activators. 370,000 tested, 0.3% active. AID 2676; active = well fitted activation curve with a large enough effect; inconclusive = small, poorly fitted or top-dose-only effect; also: potency is read from the fitted curve at half-maximal effect; nearly all actives have a fitted effect of over 60% in size
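cAMP rise read by TR-FRET after 30 min, 37C compound exposure (up to 58 uM) in RXFP1-transfected HEK293 cells with Ro 20174 present. EC50 from Hill-equation fits, with 29 nM porcine relaxin as 100% and buffer as basal.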
KCNH2 3.1 block = inhibitors of human KCNH2 3.1 potassium channel isoform. U2OS KCNH2 3.1, thallium flux FluxOr; active compounds read low. activity change, % (tested at about 1.8 µM). 340,000 tested, 0.95% active. AID 720553;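 active = maximum activity change below -70%; inconclusive = maximum activity change from -70% to -50%; inactive = maximum activity change above -50%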;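 also: thallium influx rate constant from kinetic fluorescence after stimulation buffer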
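Thallium flux read-out: FluxOr dye with Red40 quencher in HBSS/HEPES, 45 min at RT. Rate constants from kinetic reads were normalized to positive and negative DMSO controls. Cells: U2OS virally expressing the 3.1 isoform.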
An asterisk follows results filed as active; i = inactive; ? = inconclusive; / = no result given. % is scaled to controls: 0 for no effect and ±100 for the full control effect.

SMILES	Akt phos inh	RXFP1 antag	hERG WT inh	RXFP1 agonist	KCNH2 3.1 block
OC(COc1ccc(F)cc1Cl)CN1CCC(Cc2ccccc2)CC1 (stereo not drawn)	i	-15	?	-2%	-93*
C#CCOCCOCCOCCNc1nc(N2CCN(C(=O)C(Cc3ccc(O)cc3)n3cc(C(N)CC(C)C)nn3)CC2)nc(N2CCN(C(=O)C(Cc3cc4ccccc4[nH]3)n3cc(C(N)C(C)CC)nn3)CC2)n1 (stereo not drawn)	/	/	/	0%	/
CCc1c(C)c2cc(Cl)c(O)c(CN3CCCCC3)c2oc1=O	i	-2	-25	7%	-2
Cc1cccc(Nc2nnc(SCC(=O)NCC3CCCO3)s2)c1 (stereo not drawn)	i	-13	-4	/	13
CS(=O)(=O)Nc1cccc(NC(=O)C2Cc3c(-c4cccc(C(N)=O)c4)ccnc3O2)c1 (stereo not drawn)	i	/	/	/	/
CC(=O)C1C(c2ccc(F)cc2)NC(=O)NC1(O)C(F)(F)F (stereo not drawn)	i	-5	0	1%	7
CN(C)S(=O)(=O)c1cccc(NC(=S)N/N=C/c2cc(Br)ccc2O)c1	i	-84*	-7	2%	-7
Cc1ccc(C(=O)N2CCN(c3ccc(NC(=O)CSc4ccc(Cl)cc4)cc3)CC2)cc1	i	-4	-118*	2%	-118*
CCC(C)[C@H]1CNCCN1CCC12CC3CC(CC(C3)C1)C2 (stereo partly drawn)	i	/	-15	0%	-136*
CCc1ccc(-c2nc(CN3CCC(C(=O)NCCc4ccc(C)cc4)CC3)c(C)o2)cc1	/	/	/	-1%	/
C[C@H](CO)N1C[C@H](C)[C@@H](CN(C)C(=O)CCC(F)(F)F)OCc2cnnn2CCCC1=O	i	1	1	/	-2
Cc1[nH]ccc(=O)c1OCc1c(Cl)cccc1Cl	-114%*	-6	-5	-1%	6
COc1cc(C=C2CCC/C(=C\c3ccc(O)c(OC)c3)C2=O)ccc1O	/	-95*	/	/	/
COc1ccc(C2CC(=O)N(CCCN(C)CCc3ccc(OC)c(OC)c3)C2)cc1 (stereo not drawn)	i	7	/	0%	-17
NS(=O)(=O)c1ccc(NCc2cnc3ccccc3c2)cc1	i	-9	0	/	-8
N=c1ncn(C2OC(CO)C(O)C2O)c2nc(Br)[nH]c12 (stereo not drawn)	i	9	-228*	/	-168*
C=CCN(CC=C)S(=O)(=O)c1ccc(NC(=S)NC(=O)Cc2ccc(OC)cc2)cc1	i	-1	5	-2%	-1
CCOC(=O)c1c(C)nc2sc3c(=O)n(-c4ccc(C)cc4)cnc3c2c1-c1ccc(OC)cc1	-110%*	-2	2	0%	0
O=C(NC(=S)N1CCN(c2ccc([N+](=O)[O-])cc2Cl)CC1)c1ccco1	i	/	-29	1%	-73*
CCS(=O)(=O)c1ccc(-c2csc(-c3ccc(Cl)cc3)n2)c(Cl)c1Cl	i	-16	4	0%	-9
CN(C)Cc1c(C(=O)N/N=C/c2ccc(-c3ccccc3)cc2)nnn1-c1nonc1N	i	10	-46	0%	-93*
CN=C(C[N+](=O)[O-])NCCSCc1ccc(CN(C)C)o1	i	/	0	/	8
Cc1ccccc1-c1n[nH]c(=S)o1	-102%*	9	-2	16µM*	15
CC1CCCCN1CC(=O)Nc1ccc(Oc2ccccc2)cc1 (stereo not drawn)	i	-2	12	1%	-89*
COc1ccccc1C(=O)OCC(=O)c1ccc(CNC(C)=O)s1	i	10	1	/	-19
SMILES	Akt phos inh	RXFP1 antag	hERG WT inh	RXFP1 agonist	KCNH2 3.1 block
Nc1n[nH]c(-c2ccc(Br)cc2)c1Cl	i	-16	-7	-1%	3
Nc1ncnc2c1ncn2[C@@H]1O[C@H](COS(=O)(=O)O)[C@@H](O)[C@H]1O	i	/	/	7.1µM*	/
N#Cc1nc(Cc2cccc3ccccc23)oc1N1CCCCC1	/	-10	-6	2%	-10
Cc1cccc(OCCCC(=O)O)c1	i	-7	-15	0%	-5
O=C(Nc1c(C(=O)N2CCOCC2)oc2ccccc12)c1cccc([N+](=O)[O-])c1	i	-6	6	-3%	3
O=C(Nc1ccc(Oc2ccccc2)nc1)C1CCCCN1Cc1ccco1 (stereo not drawn)	i	0	-1	0%	-19
NC(=O)c1ccc(NC(=O)COC(=O)C2(c3cccc(F)c3)CCCC2)cc1	i	1	-2	2%	-3
O=C(Nn1cnnc1)c1ccc(Br)s1	i	2	-1	0%	-186*
Cc1cccc(C)c1-n1nnnc1S(=O)(=O)Cc1ccccc1Cl	i	-8	-8	0%	-94*
CCCCCC(=O)N/N=C/c1ccc([N+](=O)[O-])o1	i	-20	9	4%	-16
CCOC(=O)C(CC)/C(C)=N/NC(=O)c1ccccc1[N+](=O)[O-] (stereo not drawn)	i	16	-5	2%	14
CCc1cccc(C)c1Nc1c(-c2ccsc2)nc2ncccn12	/	-29	/	4%	/
Cc1cccc(CN2CCC(C(=O)Nc3cccc(-c4cccc(F)c4)c3)CC2)n1	i	?	-74*	1%	-94*
OC1CCN(CC(O)C(F)(F)F)CC1 (stereo not drawn)	i	2	2	0%	-102*
Cc1c(CN2CCC(CO)(Cc3ccccc3)CC2)c2ccccc2n1C	i	-8	38	2%	5
O=C(NCCCn1ccnc1)C(Cc1ccc([N+](=O)[O-])cc1)N1C(=O)c2ccccc2C1=O (stereo not drawn)	i	1	-119*	1%	-88*
Cc1ccc(C(=O)Nc2ccccc2C(=O)O)cc1S(=O)(=O)NC1CCCCC1	i	-17	7	2%	-71*
O=C(CN1CCN(C(c2ccccc2)c2ccccc2)CC1)N1CCOCC1	i	-8	11	2%	-15
CCO/C=C/C(O)(CNC(=O)c1ccc(C(C)(C)C)cc1)C(F)(F)F (stereo not drawn)	i	-3	6	-1%	-72*
CC(=O)Oc1ccccc1C(=O)C=Cc1cccc([N+](=O)[O-])c1	i	-84*	11	/	-4
O=C(Nc1nc(-c2ccco2)c(-c2ccco2)s1)C1CCC1	i	-61*	5	0%	-2
O=C(NCCNC(=O)c1ccccc1Br)c1ccccc1Br	i	5	-6	0%	-114*
Cc1cccc(CN2CCC(C(=O)Nc3ccc(Oc4cccnc4)cc3)CC2)c1	i	1	40	-1%	-28
Cc1n[nH]c(C)c1N1C(=O)c2cccc3c(Br)ccc(c23)C1=O	-113%*	1	-6	-1%	-1
CCc1c(C)nc2ncnn2c1NCCc1ccc(OC)cc1	i	0	10	4%	2
O=C(NC(NC(=S)Nc1ccccc1Cl)C(Cl)(Cl)Cl)c1cccc(Cl)c1 (stereo not drawn)	i	-21	3	-3%	-16
